Hit rate of the full screen: of about 310,000 compounds, about 11,000 (3.5%) were called active. Where a call stands in place of a potency, no number is given. Roughly 8% stayed inconclusive and do not appear here. Calls come from the whole dose curve; as a rule, active = well fitted inhibition curve with a large enough effect; inconclusive = small, poorly fitted or top-dose-only effect, or effect the other way; inactive = flat fitted curve, though single readings scatter. Many of the other results were omitted from the sample, so actives are more common in it than they were.
Potency is the fitted concentration of half-maximal effect.

The assay can be described thus: VP16 counterscreen qHTS for inhibitors of ROR gamma transcriptional activity.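 Note: Gal4-VP16 expression switched on by copper sulfate through the metallothionein promoter; nearly all actives have a fitted effect of over 50% in size.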 The conditions noted are these: Drosophila S2 Gal4-VP16 UAS-luciferase, luminescence, 20 h; series mostly up to 53.6 µM. Background: A counterscreen serves to expose hits that act by an unwanted route or on another target.
In the case of `COc1ccc(C(=O)NC2CC(C)(C)Cc3c2cnn3-c2ccccc2C)o1` (configuration not stated), the Potency entry was “inactive”.
Regarding `CCOC(=O)C1CN(S(=O)(=O)c2ccc(OC)cc2)c2cc(Cl)ccc2O1` (configuration not stated), the Potency entry is “inactive”.
Under `Cc1ccc(C2CCN(C(=S)Nc3cccc(Cl)c3)C2)cc1` (configuration not stated) stands 12.6 µM (active).
As for `COc1ccc(N(Cc2ccc(N(C)C)cc2)C(=O)c2ccc(S(C)(=O)=O)cc2)cc1`, the entry is “inactive”.
In the case of `CCN1C(=NCC(C)C)N[C@@H](CCc2ccccc2)[C@H](C(=O)NCC(C)C)[C@H]1C`, the Potency entry was “inactive”.
Under `CN(C)c1nc(=Nc2cccc(Cl)c2)ss1` stands 0.891 µM (active); under `COc1cc2cc(C(=O)N/N=C/c3cccc(OC)c3OC)[nH]c2cc1OC`, “inactive”; under `O=C(NCCNc1ccccc1[N+](=O)[O-])c1ccccc1F`, “inactive”.
As for `Cc1ccc(Nc2nc(N)nc(CSc3nnc(C)s3)n2)cc1`, the entry is “inactive”; as for `Cc1nc(/N=C(\N)NC(=O)NC2CCCCC2)nc2ccccc12`, 7.94 µM (active); as for `CCOc1ccc(-c2noc(CCC(=O)NC3CCCC3)n2)cc1OC`, “inactive”.
Under `NC(=O)COC(=O)/C=C/c1ccc2ccccc2n1` stands “inactive”; under `COC(=O)CN1C(=O)[C@H]2[C@@H](/C=C/c3ccccc3)N3C(=O)CN(CC4CC4)C(=O)[C@@]3(Cc3ccccc3)[C@H]2C1=O`, “inactive”.
Consider `O=C(N/C(=C\c1ccc([N+](=O)[O-])cc1)C(=O)N1CCOCC1)c1cccc(Br)c1`, for which the Potency result was “inactive”.
Under `COC(=O)c1ccc(CSc2ccccc2C)o1` stands “inactive”; under `CCc1cccc(NC(=S)N(CCN(C)C)C2CCN(C(C)C)CC2)c1`, “inactive”.
As for `COc1ccc(-c2[nH]ncc2/C=N/NC(=O)c2cc(Br)ccc2O)c(OC)c1`, the figure is 0.891 µM (active); as for `COc1ccc(Cl)cc1CSc1ncn[nH]1`, “inactive”; as for `COc1cccc(CNS(=O)(=O)c2ccc3c(c2)N(C(C)=O)CCS3)c1`, “inactive”.
Under `Cc1ccc(OCC(=O)Nc2ccc(N3CCN(C(=O)c4ccco4)CC3)cc2)c(C)c1` stands “inactive”.
Take `CCC1C/C(=C/c2cccs2)C(=O)/C(=C/c2cccs2)C1` (configuration not stated): the Potency result is “inactive”.
As for `COc1ccc(CNC(=O)/C(C#N)=C/c2cccc(OC)c2OC)cc1`, the entry is “inactive”.
As for `CCOC(=O)C(Cc1ccccc1)NC(=O)CCC(=O)c1ccc(OC)cc1` (configuration not stated), the entry is “inactive”; as for `CCCOc1ccc(Cc2c(Cl)nc(SC)nc2NC)cc1`, 7.08 µM (active).
Under `Cc1[nH]n(C(N)=S)c(=O)c1N=Nc1ccc(Cl)cc1Cl` stands 2.82 µM (active); under `CSc1nc2ccc(S(=O)(=O)N3CCc4ccccc43)cc2s1`, “inactive”; under `COc1ccc(C2CC(c3ccc(C)cc3)Nc3ncnn32)cc1` (configuration not stated), “inactive”.
Take `COc1cccc(CNC(=O)CCCC(=O)Nc2cccc([N+](=O)[O-])c2)c1`: the Potency result is “inactive”.
As for `COc1ccc(-c2noc(CNC(=O)C(C)Oc3ccccc3)n2)cc1` (configuration not stated), the entry is “inactive”; as for `CCN(CC(=O)NCCCN1CCOCC1)S(=O)(=O)c1cc(Cl)ccc1Cl`, “inactive”.
With `Cc1ccc(C)c(N2CCN(S(=O)(=O)c3c(C)[nH]c(C)c3C(=O)N3CCCC3)CC2)c1`, the Potency result is “inactive”.
In the case of `COc1ccc(C(C(=O)NC2CCCC2)N(CCCO)C(=O)Cn2nnc(-c3ccc(C)o3)n2)cc1` (configuration not stated), the Potency entry was “inactive”.
As for `Cc1ccc(-n2ncc3c2CCCC3NC(=O)c2cnccn2)cc1C` (configuration not stated), the entry is “inactive”.
As for `O=C(NC1CCCCCCC1)c1cccs1`, the entry is “inactive”; as for `C/C(=N\NC(=S)NCc1ccccc1)C1CCCCC1`, 1 µM (active); as for `COc1cc(C(=O)NCc2nnc(SCC(=O)c3ccc(Cl)cc3)o2)cc(OC)c1OC`, “inactive”.
For the compound `CCCCn1c(N)c(N(CC)C(=O)c2ccccc2C(F)(F)F)c(=O)[nH]c1=O`, the Potency entry was “inactive”.
As for `O=C(Cc1c(Cl)cccc1Cl)NC1CC1`, the entry is “inactive”; as for `CCCCNc1nc2c(c(=O)n(C)c(=O)n2C)n1Cc1cccc(OC)c1`, 4.47 µM (active).
As for `COC(=O)c1ccc(C(=O)NC2CC(C)(C)Cc3c2cnn3-c2ccc(F)cc2)nc1` (configuration not stated), the entry is “inactive”.
As for `COc1cccc(OC)c1C(=O)Nc1c(C(=O)N2CCN(c3ccccn3)CC2)oc2ccccc12`, the entry is “inactive”.
For `O=C(/C=C/c1cccc([N+](=O)[O-])c1)N1CCN(Cc2ccccc2)CC1`, the Potency entry was “inactive”.
With `CCOc1ccccc1-c1cc(C(=O)N/N=C(\C)c2cccnc2)c2ccccc2n1`, the Potency entry is “inactive”.
For the compound `CCOc1cc(-c2noc(CCCC(=O)NC3CCCCC3)n2)ccc1OC`, the Potency result was “inactive”.
Under `COc1ccc(NC(=O)CN(C)C(=O)CNC(=O)C2CCCCC2)cc1` stands “inactive”.
For `O=C(/C=C/c1ccc(F)cc1)NC(=S)NNC(=O)c1cccnc1`, the Potency is 10 µM (active).
As to `Cc1ccnc(N2CCCC(C(=O)NC3CC3)C2)n1` (configuration not stated), the Potency entry is “inactive”.
As for `CCOC(=O)c1ccccc1NS(=O)(=O)c1c(C)nc2sccn2c1=O`, the entry is “inactive”; as for `Cc1cc(Br)ccc1NC(=S)NC1CCCC1`, 5.62 µM (active).
As for `COc1cccc(C(=O)NCCSc2ccc(Br)cc2)c1`, the entry is “inactive”; as for `CCc1ccc(NC(=O)CS(=O)CC(=O)NCCCc2ccccc2)cc1` (configuration not stated), “inactive”.
Regarding `Cc1ccc(Cn2c(C)c3cnn(CC(=O)NCc4ccccn4)c(=O)c3c2C)cc1`, the Potency entry was “inactive”.
Under `COc1ccc(OCC(=O)NNC(=O)c2ccc(-c3ccccc3)cc2)cc1` stands “inactive”.
As for `Cc1ccc(OS(=O)Nc2cccc3nccnc23)cc1` (configuration not stated), the figure is 3.16 µM (active); as for `COC(=O)c1ccc2c(C(C)(C)O)c(C(C)(C)O)[nH]c2c1`, “inactive”.
For the compound `COc1c(O)cc2oc(-c3ccc(O)c(O)c3)cc(=O)c2c1O`, the Potency result is “inactive”.
Under `COc1ccc(S(=O)(=O)N2CCC(C(=O)NCc3ccco3)CC2)cc1C` stands “inactive”; under `Cc1ccc(S(=O)(=O)Nc2nc(C)cc(N/N=C/c3ccc(O)cc3)n2)cc1`, “inactive”; under `Cc1ccc(S(=O)(=O)N2CCOCC2)cc1C(=O)NCc1ccc(F)cc1`, “inactive”.
Under `CCCCNC(=O)c1ccc(-n2c(=S)[nH]c3ccccc3c2=O)cc1` stands “inactive”; under `CCOc1ccc2c(c1)C(c1ccc(C)cc1)=NNC(c1ccc(C)cc1)=N2`, 15.8 µM (active).
Under `COc1ccc(C(=O)NNC(=S)NC(=O)c2ccccc2[N+](=O)[O-])cc1` stands “inactive”; under `O=C(Nc1ccc2c(c1)nc1n2CCCCC1)c1cc(S(=O)(=O)N2CCOCC2)ccc1Cl`, 12.6 µM (active); under `CCOC(=O)C1(Cc2cccc(OC)c2)CCCN(C(=O)CCSC)C1` (configuration not stated), “inactive”.
Consider `COc1cccc(CN2CCN(Cc3ccc4cccc(F)c4n3)CC2CCO)c1` (configuration not stated), for which the Potency result is “inactive”.
Under `COc1ccc(N(CC(=O)Nc2cc(OC)ccc2OC)S(=O)(=O)c2c(C)noc2C)cc1` stands “inactive”; under `O=C(Nc1ccc(Cl)c(Cl)c1)c1ccccc1NC(=O)C1CC=CCC1C(=O)O` (configuration not stated), “inactive”.

The record behind these values is PubChem BioAssay AID2546 (National Center for Advancing Translational Sciences (NCATS), 2010).
